PglD inh = C. jejuni PglD acetyltransferase inhibitors, primary screen, biochemical, DTNB colorimetric, single point | UDP-N-acetylbacillosamine N-acetyltransferase PglD (Campylobacter jejuni) | 360,000 tested, 0.098% active | inhibition, % at 12.5 µM | purified PglD enzyme, DTNB colorimetric CoA detection; in the data active means inhibition above about 16%, passing the limit was not always enough
ALR H2O2 inh = inhibitors of human ALR sulfhydryl oxidase, primary screen, biochemical, H2O2 detection, HRP-luminol luminescence, single point | purified ALR, DTT oxidation | inhibition, % (test concentration not listed) | 290,000 tested, 3.8% active;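 active means mean replicate inhibition above about 79%, with every replicate also reaching it, limit read from the data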
CendR NRP1 mod = modulators of CendR peptide binding to NRP-1, primary screen, biochemical, fluorescence polarization, uHTS; Neuropilin-1 (Homo sapiens), O14786; inhibition, % at 25 µM; 360,000 tested, 0.85% active; FAM-RPARPAR peptide binding to NRP-1;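 active means inhibition or corrected inhibition above about 18%, plus a signal ratio from 0.5 to 1.5, limit read from the data, passing the limit was not always enough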
PDI turbidity = inhibitors of human PDI, primary screen, biochemical, turbidity, single point, plate reader. inhibition, % at 10 µM. PDI insulin aggregation turbidity, A650, 90 min. 350,000 tested, 0.052% active;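 active means mean inhibition across replicates of 30% or more, whatever share of single replicates reach that level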
Target sequence (P07237 whole entry, looked up): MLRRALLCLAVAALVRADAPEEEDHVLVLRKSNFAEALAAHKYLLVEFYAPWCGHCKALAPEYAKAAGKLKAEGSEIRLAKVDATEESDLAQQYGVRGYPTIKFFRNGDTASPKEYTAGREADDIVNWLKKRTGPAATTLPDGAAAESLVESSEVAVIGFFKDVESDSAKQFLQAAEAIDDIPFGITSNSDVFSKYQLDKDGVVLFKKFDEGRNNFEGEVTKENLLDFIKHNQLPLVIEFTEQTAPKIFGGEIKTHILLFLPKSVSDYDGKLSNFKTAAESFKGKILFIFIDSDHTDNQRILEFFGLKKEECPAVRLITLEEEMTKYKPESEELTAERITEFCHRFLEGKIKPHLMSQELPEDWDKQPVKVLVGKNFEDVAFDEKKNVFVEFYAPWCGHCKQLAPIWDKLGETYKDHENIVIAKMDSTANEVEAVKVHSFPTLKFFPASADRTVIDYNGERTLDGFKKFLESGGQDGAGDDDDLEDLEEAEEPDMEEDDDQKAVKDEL
ERp5 block = inhibitors of ERp5-driven insulin aggregation, primary screen, biochemical, turbidity, absorbance 650 nm, single point. Protein disulfide-isomerase A6 (Homo sapiens), Q15084. 90 min. inhibition, % at 9.99 µM. 350,000 tested, 0.05% active;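 active means mean replicate inhibition above about 25%, with every replicate also reaching it, limit read from the data, passing the limit was not always enough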
ARNT TACC3 PPI = disruptors of ARNT/TACC3 protein interaction, primary screen, biochemical, AlphaScreen, single concentration. 390,000 tested, 0.66% active. AlphaScreen His-ARNT PAS-B/GST-TACC3 binding, luminescence; TACC3 fragment carries E629A point mutation. Transforming acidic coiled-coil-containing protein 3 (Homo sapiens), Q9Y6A5. inhibition, % at 9.99 µM;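 active means mean inhibition of replicates at least 50% and at least half of replicates each reaching 50%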
Hits are given with their value; i = inactive; nt = no result shown. Shown is part of a subset that was picked to be rich in hits.

SMILES	PglD inh	ALR H2O2 inh	CendR NRP1 mod	PDI turbidity	ERp5 block	ARNT TACC3 PPI
O=C(N[C@H]1CC[C@@H](CCNC(=O)C2CCOCC2)O[C@H]1CO)c1ccccn1	i	nt	nt	nt	i	i
Cc1ccc(OCCn2cc(/C(N)=N/O)c3ccccc32)cc1C	i	78	i	i	nt	nt
COc1ccccc1-c1nnc(SCC(=O)Nc2ccc3[nH]c(=O)[nH]c3c2)n1N	i	98	i	i	i	nt
COc1ccc(Cc2nnc(SCC(=O)Nc3ccc(C)cc3)n(N)c2=O)cc1	i	i	i	i	i	i
COc1ccc(NC(=O)CSc2ccc3nnc(CCNC(=O)c4ccccc4)n3n2)cc1	i	i	i	i	i	i
Brc1c(CSc2nnc(-c3ccco3)o2)nc2ccccn12	nt	97	i	i	nt	i
O=C1CC(N2CCc3ccccc32)C(=O)N1c1ccc(F)cc1 (centres undefined)	i	98.9	i	i	i	i
COC(=O)CSCc1nc2ccccc2[nH]c1=O	i	99	i	i	i	nt
O=C(CSc1nnc(CNC(=O)c2c(F)cccc2F)o1)c1ccccc1	i	i	i	i	i	i
COc1cccc(NC(=O)CSc2nc3c(sc4ccccc43)c(=O)n2CCN(C)C)c1	nt	100	i	i	i	i
O=C(Nc1ccccc1)c1ccc(Br)c(S(=O)(=O)Nc2cccnc2)c1	nt	i	i	i	nt	i
COc1ccc(-c2cnc(N)nc2-c2ccc(OC)cc2)cc1	i	i	i	i	i	i
O=C1CC(Nc2ccc(N3CCOCC3)cc2)C(=O)N1c1ccccc1 (centres undefined)	i	99	i	i	nt	i
COCCN=c1scc(-c2cccs2)n1/N=C(\C)c1ccco1	i	nt	i	i	i	46
CCCCC(=O)Nc1ccc(NCc2ccc(C)s2)cc1	i	97.1	i	i	i	i
COc1ccc(NC(=O)N(C)C[C@@H]2Oc3ccc(NC(=O)Cc4ccccc4)cc3CC(=O)N([C@H](C)CO)C[C@@H]2C)cc1	i	nt	nt	nt	i	i
CNC(=O)c1c(NC(=O)c2nc3ccccc3s2)sc2c1CCC2	i	97.5	i	nt	nt	nt
c1ccc(Nc2cccc(Nc3ccccc3)c2)cc1	nt	97.9	i	i	nt	i
Cn1c(COc2ccccc2)nnc1SCC(=O)Nc1ccc2c(c1)OCO2	i	i	i	i	i	i
COc1cc2sc3cc(NCCCN4CCOCC4)ccc3c(=O)c2cc1OC	i	99.2	i	i	i	28.1
Cn1c(=O)[nH]c(Nc2ccc(F)cc2)c([N+](=O)[O-])c1=O	nt	i	i	i	nt	i
O=C(C[C@H]1CC[C@@H]2[C@H](COC[C@H](O)CN2C(=O)c2ccccc2)O1)N1CCc2ccccc2C1	i	nt	nt	nt	i	i
CC(=O)Nc1cccc(NC(=O)CSc2nc(=O)n(CCCN3CCOCC3)c3c2CCC3)c1	i	98	i	i	i	i
COc1cc(C(=O)N/N=C/c2ccc(OC(=O)c3ccccc3)c(OC)c2)ccc1O	i	i	i	i	i	i
COc1ccc(C)cc1NC(=O)c1cccc(C(=O)Nc2cc(C)ccc2OC)c1	i	i	33	i	i	i
SMILES	PglD inh	ALR H2O2 inh	CendR NRP1 mod	PDI turbidity	ERp5 block	ARNT TACC3 PPI
Cc1cc(C)cc(N2C(=O)CS(=O)(=O)C2c2cccc([N+](=O)[O-])c2)c1 (centres undefined)	i	nt	nt	nt	i	i
O=C1NC(=S)S/C1=C\c1cc2ccccc2nc1N1CCCCC1	i	97	i	i	i	i
CC(C)c1ccc(O)c(NC(=O)c2cncc(Br)c2)c1	i	nt	i	i	nt	i
CC(C)n1cnc2cc(NCc3ccco3)ccc21	i	84	i	i	i	i
Cc1ccc(/C=N\Nc2nc3ccc(Cl)cc3[nH]2)o1	i	95	i	i	i	nt
CCn1c(SCC(=O)c2ccccc2)nc2c(c1=O)SC(C)C2 (centres undefined)	nt	99	i	i	nt	i
Cc1ccc(SCC(=O)Nc2ccc(S(=O)(=O)Nc3ncccn3)cc2)cc1	nt	90	i	i	i	i
CO[C@@H]1CN(C)C(=O)c2ccc(NC(C)=O)cc2OC[C@@H](C)N(C(=O)c2ccccn2)C[C@H]1C	i	nt	nt	nt	i	i
Cc1onc(-c2ccccc2)c1C(=O)Nc1c(C)n(C)n(-c2ccccc2)c1=O	i	i	38	i	nt	i
CCOc1cc(-c2c(C#N)c(N)nc3c2CCCC3C)ccc1O (centres undefined)	i	97.6	i	i	nt	i
CCN(CCCNC(=O)C1CCC(=O)N1Cc1ccccc1Cl)c1cccc(C)c1 (centres undefined)	i	99	i	i	nt	i
COCc1cc(Sc2ccc(Br)cc2)nc(-c2ccccc2)n1	i	99	i	i	nt	i
C[C@H]1CN([C@@H](C)CO)C(=O)c2cc(NC(=O)Nc3cccc4ccccc34)ccc2O[C@@H]1CN(C)Cc1ccc(C(=O)O)cc1	i	nt	nt	nt	i	i
CO[C@@H]1CN(C)C(=O)c2ccc(NC(=O)Nc3c(C)noc3C)cc2OC[C@@H](C)N(CC2CC2)C[C@H]1C	i	nt	nt	nt	i	i
C[C@H](CO)N1C[C@H](C)[C@H](CN(C)Cc2ccccc2)Oc2c(NS(C)(=O)=O)cccc2C1=O	i	nt	nt	nt	i	i
CCOC(=O)c1c(N)sc(C(=O)N(CC)CC)c1C	i	95.6	i	i	i	i
O=c1cc(O)nc(-c2ccc(Cl)cc2)s1	i	93	i	i	i	i
Cc1oc(-c2ccccc2Cl)nc1CS(=O)(=O)CC(=O)NC1CCCC1	i	98	i	nt	i	i
CCCC#Cc1cnc2c(c1)C(=O)N([C@@H](C)CO)C[C@H](C)[C@@H](CN(C)C(=O)C1CCC1)O2	i	nt	nt	nt	i	i
CC(=O)NC(c1ccccc1)c1cc(Cl)c2cccnc2c1O (centres undefined)	i	i	i	i	i	i
C[C@H](CO)N1C[C@H](C)[C@@H](CN(C)C(=O)C2CCCCC2)OCCCC[C@H](C)Oc2ccc(NC(=O)Nc3ccccc3)cc2C1=O	i	nt	nt	nt	i	i
Cc1cc(C)c(OCC(=O)N(C)CC(=O)Nc2ccc(N3CCOCC3)cc2)c(C)c1	i	i	i	i	i	i
COc1ccc(CNC(=S)Nc2ccc(Br)cc2)cc1	i	i	i	i	i	i
CCOc1ccc(/C=C2/Sc3ccc(C(=O)NCC4CCCO4)cc3N(C)C2=O)cc1OC (centres undefined)	i	i	27	i	i	i
N/C(CSc1ccc(Cl)cc1)=N\S(=O)(=O)c1ccc(Cl)cc1	nt	i	29	i	i	i
COc1ccc2c3c([nH]c2c1)[C@@H](CO)N(Cc1ccccc1F)CC31CCN(C(=O)C2CC2)CC1	nt	nt	nt	nt	i	nt
CNC(=O)C[C@H]1CC[C@H]2[C@@H](COC[C@H](O)CN2C(=O)Nc2cccc(OC)c2)O1	i	nt	nt	nt	i	i

Screens from PubChem.
